About 7,900 targets were measured; listed, in parts, are those with a hit and a random draw of the rest. About 0.6% of all pairs of compound and target were hits. Unmarked numbers belong to inactive results.
Legend:
Assay in all cases: log2 fold change, soluble protein after heating vs DMSO (PISA); higher = thermal stabilisation; K562 cells, 10 uM, 30 min; active = over 0.2 and 3.5 SD of the protein, either way, in both replicates (recomputed)
[1] = compound: CC[C@@H]1C(=O)N(C)c2cnc(Nc3ccc(C(=O)NC4CCN(C)CC4)cc3OC)nc2N1C1CCCC1
How it was run: (§1)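 Soluble protein was quantified by TMTpro 16plex LC-MS/MS after channel sums were equalised. It was obtained as the supernatant after 21,000xg for 90 min from pooled aliquots of K562 cells (2×10^6 cells/mL, 10 μM compound, 30 min) heated for 3 min across 48°C-58°C and extracted in PBS with 0.5% NP-40 at 4°C. Thermal stability values are relative to control samples and come from duplicates. They are given as log2 fold changes.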

volasertib = compound: CC[C@@H]1C(=O)N(C)c2cnc(Nc3ccc(C(=O)N[C@H]4CC[C@H](N5CCN(CC6CC6)CC5)CC4)cc3OC)nc2N1C(C)C [volasertib]
How it was run: as §1

[2] = compound: CC[C@H](C)N1C=C(C2=C(C=C(C=C21)C3=CN=C(C=C3)N4CCNCC4)C(=O)NCC5=C(C=C(NC5=O)C)C)C
How it was run: as §1

epoxomicin = compound: CC[C@H](C)[C@@H](C(=O)N[C@@H]([C@@H](C)O)C(=O)N[C@@H](CC(C)C)C(=O)[C@]1(CO1)C)NC(=O)[C@H]([C@@H](C)CC)N(C)C(=O)C [epoxomicin]
How it was run: as §1

[3] = compound: CCn1c(C(=O)N(C2CC2)C2CC2)cc2c3c(ncn3C)c(Nc3cc(C)n(C)n3)nc21
How it was run: as §1

[4] = compound: CCn1cc(-c2ccnc3[nH]c(-c4cccc(CN(C)C)c4)cc23)c(-c2ccc(NC(=O)N(C)C)cc2)n1
How it was run: as §1

[5] = compound: CN(C)CC(=O)Nc1ccc2[nH]c(=O)c3ccccc3c2c1
How it was run: as §1

rosiglitazone = compound: CN(CCOC1=CC=C(C=C1)C[C@H]2C(=O)NC(=O)S2)C3=CC=CC=N3 (racemic) [rosiglitazone]
How it was run: as §1

[6] = compound: CN1C2=C(C3=C1C(=O)N(N=C3)CC4=CC(=CC=C4)N)SC(=C2)S(=O)C
How it was run: as §1

[7] = compound: CN1CCC(CNc2ccc3ncc(-c4cccc(OC(F)(F)F)c4)n3n2)CC1
How it was run: as §1

Chain of UniProt Q8IYI6 (Q8IYI6 whole entry, looked up): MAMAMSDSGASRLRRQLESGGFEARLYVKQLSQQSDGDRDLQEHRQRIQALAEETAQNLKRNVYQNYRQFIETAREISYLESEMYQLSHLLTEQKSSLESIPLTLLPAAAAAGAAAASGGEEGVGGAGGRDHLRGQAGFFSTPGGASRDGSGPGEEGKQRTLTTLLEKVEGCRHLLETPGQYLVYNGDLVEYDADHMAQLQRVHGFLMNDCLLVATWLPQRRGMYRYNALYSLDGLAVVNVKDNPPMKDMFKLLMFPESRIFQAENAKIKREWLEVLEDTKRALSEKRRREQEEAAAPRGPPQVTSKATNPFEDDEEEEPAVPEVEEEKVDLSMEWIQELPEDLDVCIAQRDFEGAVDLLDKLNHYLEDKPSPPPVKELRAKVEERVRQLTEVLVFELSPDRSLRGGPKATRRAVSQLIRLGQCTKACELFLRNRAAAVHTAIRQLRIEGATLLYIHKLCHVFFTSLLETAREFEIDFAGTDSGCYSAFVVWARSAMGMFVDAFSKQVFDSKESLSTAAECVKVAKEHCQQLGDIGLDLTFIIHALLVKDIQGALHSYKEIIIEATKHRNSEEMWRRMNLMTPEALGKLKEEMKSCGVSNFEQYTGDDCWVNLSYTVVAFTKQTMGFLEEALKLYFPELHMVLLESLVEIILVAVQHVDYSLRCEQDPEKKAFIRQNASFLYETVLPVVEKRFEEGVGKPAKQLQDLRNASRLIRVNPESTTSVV
Chain of UniProt Q9NXF7 (Q9NXF7 whole entry, looked up): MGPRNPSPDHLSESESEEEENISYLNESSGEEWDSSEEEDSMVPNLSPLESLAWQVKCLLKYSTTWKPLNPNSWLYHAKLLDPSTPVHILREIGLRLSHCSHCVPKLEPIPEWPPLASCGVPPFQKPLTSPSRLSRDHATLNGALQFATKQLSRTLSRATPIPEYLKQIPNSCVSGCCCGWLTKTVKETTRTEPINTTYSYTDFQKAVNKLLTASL
Chain of UniProt Q9C073 (Q9C073 whole entry, looked up): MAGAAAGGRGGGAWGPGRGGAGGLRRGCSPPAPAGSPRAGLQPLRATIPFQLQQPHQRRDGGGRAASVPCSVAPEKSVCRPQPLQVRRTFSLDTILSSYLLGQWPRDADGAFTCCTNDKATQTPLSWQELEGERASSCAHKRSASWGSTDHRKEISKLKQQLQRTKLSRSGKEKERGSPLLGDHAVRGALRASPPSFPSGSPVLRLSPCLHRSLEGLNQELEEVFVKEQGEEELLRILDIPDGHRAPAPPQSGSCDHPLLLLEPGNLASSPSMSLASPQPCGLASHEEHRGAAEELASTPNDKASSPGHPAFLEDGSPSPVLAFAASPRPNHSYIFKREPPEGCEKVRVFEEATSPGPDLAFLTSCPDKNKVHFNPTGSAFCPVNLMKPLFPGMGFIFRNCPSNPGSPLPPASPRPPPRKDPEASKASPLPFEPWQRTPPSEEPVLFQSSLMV
Chain of UniProt P26641 (P26641 whole entry, looked up): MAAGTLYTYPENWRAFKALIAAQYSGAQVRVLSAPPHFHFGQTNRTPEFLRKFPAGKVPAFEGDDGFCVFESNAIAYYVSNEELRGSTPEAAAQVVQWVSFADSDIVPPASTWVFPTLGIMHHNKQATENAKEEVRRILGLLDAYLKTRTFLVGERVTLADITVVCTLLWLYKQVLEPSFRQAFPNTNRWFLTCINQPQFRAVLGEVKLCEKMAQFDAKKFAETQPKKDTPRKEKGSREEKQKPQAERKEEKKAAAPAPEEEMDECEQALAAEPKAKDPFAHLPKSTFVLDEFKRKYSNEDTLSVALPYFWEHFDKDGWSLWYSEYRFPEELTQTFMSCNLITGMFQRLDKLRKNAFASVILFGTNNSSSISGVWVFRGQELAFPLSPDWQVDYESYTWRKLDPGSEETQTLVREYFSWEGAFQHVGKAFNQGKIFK
Chain of UniProt Q9H2U1 (Q9H2U1 whole entry, looked up): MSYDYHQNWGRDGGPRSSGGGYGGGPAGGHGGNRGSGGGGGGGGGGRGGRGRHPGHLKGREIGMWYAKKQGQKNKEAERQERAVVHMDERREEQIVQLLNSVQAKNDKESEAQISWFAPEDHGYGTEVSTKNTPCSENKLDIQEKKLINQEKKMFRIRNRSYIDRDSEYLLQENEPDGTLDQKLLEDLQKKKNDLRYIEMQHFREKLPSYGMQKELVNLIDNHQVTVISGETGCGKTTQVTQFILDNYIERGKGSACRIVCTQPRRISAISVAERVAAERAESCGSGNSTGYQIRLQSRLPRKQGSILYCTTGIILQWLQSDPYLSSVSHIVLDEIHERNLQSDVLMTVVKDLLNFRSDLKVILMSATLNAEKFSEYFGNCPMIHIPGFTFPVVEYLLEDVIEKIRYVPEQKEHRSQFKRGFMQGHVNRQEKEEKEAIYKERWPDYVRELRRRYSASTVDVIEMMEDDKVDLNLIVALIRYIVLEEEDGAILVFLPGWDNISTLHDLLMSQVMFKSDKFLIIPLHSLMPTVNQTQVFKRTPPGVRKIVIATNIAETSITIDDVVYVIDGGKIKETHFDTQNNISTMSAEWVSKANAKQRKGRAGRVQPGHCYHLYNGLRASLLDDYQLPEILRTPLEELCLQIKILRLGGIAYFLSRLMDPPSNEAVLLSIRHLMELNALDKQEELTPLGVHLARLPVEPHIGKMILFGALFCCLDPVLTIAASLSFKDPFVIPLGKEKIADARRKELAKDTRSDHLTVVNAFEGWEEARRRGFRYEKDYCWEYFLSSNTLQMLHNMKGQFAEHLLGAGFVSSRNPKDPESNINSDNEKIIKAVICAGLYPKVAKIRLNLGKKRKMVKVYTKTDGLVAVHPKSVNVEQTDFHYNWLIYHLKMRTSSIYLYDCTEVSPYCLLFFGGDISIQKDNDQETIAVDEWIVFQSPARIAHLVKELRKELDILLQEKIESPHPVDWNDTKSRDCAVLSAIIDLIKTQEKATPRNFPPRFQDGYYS
Chain of UniProt P09622 (P09622 whole entry, looked up): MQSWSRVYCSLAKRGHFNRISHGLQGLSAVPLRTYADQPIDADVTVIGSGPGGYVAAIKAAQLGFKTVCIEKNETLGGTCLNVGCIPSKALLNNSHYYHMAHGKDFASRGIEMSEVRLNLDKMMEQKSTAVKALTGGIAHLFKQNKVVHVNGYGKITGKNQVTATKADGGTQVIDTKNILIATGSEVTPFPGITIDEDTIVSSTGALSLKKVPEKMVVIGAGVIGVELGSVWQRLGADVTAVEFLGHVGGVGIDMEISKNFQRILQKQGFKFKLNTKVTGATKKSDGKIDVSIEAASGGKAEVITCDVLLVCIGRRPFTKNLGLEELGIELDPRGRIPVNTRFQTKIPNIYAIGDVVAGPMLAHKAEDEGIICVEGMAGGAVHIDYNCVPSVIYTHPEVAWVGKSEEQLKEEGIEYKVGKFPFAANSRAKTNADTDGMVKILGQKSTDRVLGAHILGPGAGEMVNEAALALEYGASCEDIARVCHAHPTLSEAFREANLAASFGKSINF
Chain of UniProt Q15369 (Q15369 whole entry, looked up): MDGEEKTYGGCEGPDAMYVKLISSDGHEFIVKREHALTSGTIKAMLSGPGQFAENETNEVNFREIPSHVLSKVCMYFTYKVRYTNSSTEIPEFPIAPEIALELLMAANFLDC
Chain of UniProt O75477 (O75477 whole entry, looked up): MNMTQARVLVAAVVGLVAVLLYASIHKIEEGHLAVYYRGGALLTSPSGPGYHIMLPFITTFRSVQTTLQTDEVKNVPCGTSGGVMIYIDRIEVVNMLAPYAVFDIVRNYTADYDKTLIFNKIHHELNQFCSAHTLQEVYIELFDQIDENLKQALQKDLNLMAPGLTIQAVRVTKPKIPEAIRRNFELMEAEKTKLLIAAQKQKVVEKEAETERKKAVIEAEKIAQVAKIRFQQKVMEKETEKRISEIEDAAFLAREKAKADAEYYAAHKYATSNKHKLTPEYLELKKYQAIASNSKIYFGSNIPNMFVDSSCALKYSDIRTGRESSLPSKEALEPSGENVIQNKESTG
Chain of UniProt P60842 (P60842 whole entry, looked up): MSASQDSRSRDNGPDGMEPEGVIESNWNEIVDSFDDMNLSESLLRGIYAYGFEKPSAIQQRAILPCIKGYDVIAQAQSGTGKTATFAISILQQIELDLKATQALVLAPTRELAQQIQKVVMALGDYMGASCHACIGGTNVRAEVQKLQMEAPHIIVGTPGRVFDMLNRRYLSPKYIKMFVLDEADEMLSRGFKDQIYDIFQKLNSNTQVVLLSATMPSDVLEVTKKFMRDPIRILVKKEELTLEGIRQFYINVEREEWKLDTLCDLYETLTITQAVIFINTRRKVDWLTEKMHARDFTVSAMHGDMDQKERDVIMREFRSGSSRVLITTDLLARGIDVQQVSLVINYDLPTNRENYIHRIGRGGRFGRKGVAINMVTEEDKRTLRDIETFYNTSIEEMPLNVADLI
Chain of UniProt Q96G46 (Q96G46 whole entry, looked up): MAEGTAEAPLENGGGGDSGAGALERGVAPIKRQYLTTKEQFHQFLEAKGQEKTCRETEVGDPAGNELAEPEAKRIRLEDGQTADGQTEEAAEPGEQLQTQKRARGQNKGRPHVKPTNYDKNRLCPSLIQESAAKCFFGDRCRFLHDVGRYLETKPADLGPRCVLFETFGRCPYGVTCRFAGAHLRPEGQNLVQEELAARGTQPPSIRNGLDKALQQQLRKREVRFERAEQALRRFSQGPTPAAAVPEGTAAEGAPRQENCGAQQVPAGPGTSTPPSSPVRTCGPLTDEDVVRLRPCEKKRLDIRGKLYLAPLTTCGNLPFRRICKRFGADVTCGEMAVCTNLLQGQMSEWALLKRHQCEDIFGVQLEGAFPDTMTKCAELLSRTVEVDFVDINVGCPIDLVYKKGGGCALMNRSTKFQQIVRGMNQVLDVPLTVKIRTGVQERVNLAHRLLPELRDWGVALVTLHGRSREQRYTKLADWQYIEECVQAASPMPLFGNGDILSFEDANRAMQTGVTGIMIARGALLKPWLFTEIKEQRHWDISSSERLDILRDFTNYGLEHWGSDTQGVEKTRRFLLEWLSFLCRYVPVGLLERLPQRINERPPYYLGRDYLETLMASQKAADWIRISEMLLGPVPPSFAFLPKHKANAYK

Row | Target | log2 fold change [1] | log2 fold change (volasertib) | log2 fold change [2] | log2 fold change (epoxomicin) | log2 fold change [3] | log2 fold change [4] | log2 fold change [5] | log2 fold change (rosiglitazone) | log2 fold change [6] | log2 fold change [7]
1 | FADS1, A0A0A0MR51 | 0.022 | -0.148 | 0.036 | 0.024 | 0.002 | -0.002 | -0.007 | 0.017 | -0.119 | -0.041
2 | EDC4 (UniProt Q6P2E9) | -0.126 | -0.47 (active) | 0.042 | 0 | -0.009 | 0.039 | -0.006 | 0.014 | 0.07 | -0.084
3 | DNAAF2 (UniProt Q9NVR5) | 0.11 | -0.113 | -0.031 | -0.012 | 0.029 | 0.095 | 0 | -0.06 | 0.042 | -0.279 (active)
4 | CYP51A1 (UniProt Q16850) | 0.019 | 0.132 | 0.052 | -0.061 | 0.058 | 0.015 | 0.015 | -0.056 | 0.072 | -0.331 (active)
5 | EIF4G1 isoform 8 (UniProt Q04637) | -0.114 | -0.487 | 0.174 | 0.016 | -0.076 | 0.005 | 0.031 | 0.047 | 0.181 | -0.425
6 | CTSB (UniProt P07858) | -1.16 (active) | -1.72 (active) | -0.009 | -0.011 | 0.017 | -0.047 | 0.021 | -0.007 | -0.07 | -0.936 (active)
7 | DPP8 (UniProt Q6V1X1) | 0.143 | 0.007 | -0.025 | -0.045 | 0.019 | 0.002 | -0.057 | 0.02 | -0.047 | -0.106
8 | EXOC4 (UniProt Q96A65) | -0.145 | -0.606 (active) | 0.095 | 0.005 | -0.129 | 0.021 | 0.061 | 0.021 | 0.103 | -0.243
9 | ELOC (UniProt Q15369) | -0.009 | -0.016 | 0.042 | 0.028 | 0.006 | -0.087 | 0.108 | 0.011 | -0.033 | -0.014
10 | EXOC8 (UniProt Q8IYI6) | -0.212 | -0.367 (active) | 0.045 | -0.004 | -0.088 | 0.003 | 0.073 | 0.05 | 0.009 | -0.295 (active)
11 | DCAF16 (UniProt Q9NXF7) | -0.164 | -0.532 (active) | 0.06 | 0.032 | -0.026 | -0.205 | 0.073 | 0.055 | -0.052 | 0.03
12 | CTSH (UniProt P09668) | -0.087 | -0.06 | 0.008 | -0.022 | 0.03 | 0.057 | 0.001 | 0.004 | -0.008 | -0.295 (active)
13 | DTWD1 (UniProt Q8N5C7) | -0.081 | -0.196 | -0.07 | -0.054 | 0.018 | -0.033 | 0.036 | 0.057 | -0.046 | 0.089
14 | ERLIN1 (UniProt O75477) | -0.01 | -0.025 | 0.07 | 0.018 | 0.01 | 0.057 | 0.003 | 0.016 | 0.095 | 0.116
15 | ELOVL1 (UniProt Q9BW60) | -0.217 | -0.127 | -0.011 | 0.003 | -0.044 | 0.032 | 0.116 | 0.002 | -0.068 | -0.691 (active)
16 | DLD (UniProt P09622) | 0.043 | 0.143 | -0.028 | -0.015 | 0.049 | -0.007 | -0.012 | -0.008 | -0.035 | -0.118

Row | Target | log2 fold change [1] | log2 fold change (volasertib) | log2 fold change [2] | log2 fold change (epoxomicin) | log2 fold change [3] | log2 fold change [4] | log2 fold change [5] | log2 fold change (rosiglitazone) | log2 fold change [6] | log2 fold change [7]
17 | EEF1G isoform 2 (UniProt P26641) | -0.164 | -0.364 (active) | 0.075 | 0.008 | -0.012 | -0.005 | 0.022 | 0.005 | 0.011 | 0.016
18 | DHX36 (UniProt Q9H2U1) | 0.11 | 0.059 | 0.002 | -0.032 | -0.009 | 0.032 | -0.032 | -0.015 | 0.086 | -0.027
19 | DDX5 (UniProt P17844) | -0.426 (active) | -0.589 (active) | 0.103 | 0.149 | -0.115 | -0.083 | 0.101 | 0.066 | 0.018 | 0.019
20 | FAM114A2 (UniProt Q9NRY5) | -0.094 | -0.136 | 0.046 | 0.052 | -0.001 | -0.059 | 0.02 | 0.049 | -0.013 | -0.29 (active)
21 | FAM117A (UniProt Q9C073) | 0.001 | 0.129 | 0.071 | 0.091 | 0.006 | -0.025 | 0.028 | 0.015 | -0.008 | -0.182
22 | DIP2A (UniProt Q14689) | -0.065 | 0.026 | -0.037 | -0.017 | 0.037 | -0.063 | -0.041 | -0.034 | -0.045 | 0.057
23 | DUS3L (UniProt Q96G46) | -0.162 | -0.331 (active) | 0.017 | 0.087 | 0.004 | 0.02 | 0.028 | 0.007 | 0.021 | -0.04
24 | EIF4A1 (UniProt P60842) | -0.106 | -0.273 (active) | 0.079 | 0.001 | 0.001 | -0.052 | 0.047 | 0.06 | -0.046 | -0.126
25 | CWC27 (UniProt Q6UX04) | -0.103 | -0.421 (active) | 0.086 | 0.094 | -0.089 | 0.117 | 0.066 | 0.143 | -0.011 | -0.091
26 | EED, A0A5F9ZI63 | -0.052 | -0.055 | -0.159 | -0.032 | -0.001 | 0.068 | -0.099 | 0.054 | 0.045 | 0.209
27 | DDX46 (UniProt Q7L014) | -0.259 | -0.275 | 0.087 | 0.192 | -0.211 | -0.129 | 0.133 | 0.106 | -0.066 | 0.087
28 | DAB2 (UniProt P98082) | -0.204 | -0.289 (active) | 0.042 | -0.004 | -0.014 | 0.022 | 0.132 | 0.032 | 0.032 | -0.111
29 | DHRS3 (UniProt O75911) | 0.134 | 0.02 | 0.02 | -0.002 | 0.001 | 0.001 | -0.054 | -0.013 | -0.062 | 0.056
30 | DCAF6 isoform 3 (UniProt Q58WW2) | 0.077 | 0.05 | -0.064 | 0.025 | 0.013 | -0.03 | -0.035 | 0.006 | 0.006 | 0.004
31 | FAM122A (UniProt Q96E09) | -0.042 | -0.054 | 0.006 | -0.141 | -0.029 | -0.426 (active) | -0.043 | 0.064 | -0.081 | -0.699 (active)

From the supplement of paper PMC10849652
